Compound activity (PubChem)
ERAP1 inh – inhibitors of human ERAP1 aminopeptidase | Q9NZ08 | recombinant ERAP1, Leu-AMC fluorescence, 60 min | inhibition, % at 10.7 µM | 340,000 tested, 0.15% active | AID 652197;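 active means mean replicate inhibition of at least 30%, or all replicates individually reaching that 30% level; inactive means mean below 30% and not every replicate reaching it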
AF4-AF9 inh – MLL-AF4/AF9 protein interaction inhibition | P42568 | AlphaScreen, biotin-AF4 peptide binding to FLAG-AF9 | AID 651704 | 350,000 tested, 0.47% active | inhibition, % at 10 µM;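 active means every replicate reaching a set inhibition limit, whatever the replicate mean, cut at about 25% in these data; inconclusive means mean inhibition reaches that limit but some replicates miss it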
RAD54 branch – RAD54 (human) branch migration inhibition; Q92698; RAD54 Holliday junction branch migration, FAM/BHQ fluorescence; inhibition, % at 10.4 µM; 360,000 tested, 0.14% active; AID 602329;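 active means mean normalized replicate activity at least 40 and at least half of replicates scoring 40 or more; inconclusive means only one of the two criteria met; inactive means mean below 40 and under half of replicates reaching 40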;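 further: inhibitors cause a drop in the FAM fluorescence signal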
PGC1a acetyl inh – lowers PGC1a acetylation signal in U2OS cells. 350,000 tested, 0.17% active. AlphaScreen anti-acetyl-lysine; with virally co-expressed GCN5 acetyltransferase. inhibition, % at 15.6 µM;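 active means every replicate shows inhibition of at least 40%; inconclusive means mean inhibition at least 40% but some replicate below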
GSIS activator – primary screen for activators of insulin secretion dependent on glucose, INS-1E cells, GLuc reporter luminescence. INS-1E GLuc reporter insulin secretion, 2-3 h. activation, % at 16.6 µM. 370,000 tested, 0.61% active;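 active means lowest replicate activation of at least 40%, so every replicate reaches that level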
RAD52 anneal inh – inhibitors of human RAD52 DNA annealing | recombinant RAD52 DNA annealing, FRET fluorescence | inhibition, % at 18.7 µM | 360,000 tested, 0.46% active | AID 651710;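 active means every replicate showing at least 50% inhibition; inconclusive means mean inhibition at least 50% but not in every replicate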
Target sequence (P43351 whole entry, looked up): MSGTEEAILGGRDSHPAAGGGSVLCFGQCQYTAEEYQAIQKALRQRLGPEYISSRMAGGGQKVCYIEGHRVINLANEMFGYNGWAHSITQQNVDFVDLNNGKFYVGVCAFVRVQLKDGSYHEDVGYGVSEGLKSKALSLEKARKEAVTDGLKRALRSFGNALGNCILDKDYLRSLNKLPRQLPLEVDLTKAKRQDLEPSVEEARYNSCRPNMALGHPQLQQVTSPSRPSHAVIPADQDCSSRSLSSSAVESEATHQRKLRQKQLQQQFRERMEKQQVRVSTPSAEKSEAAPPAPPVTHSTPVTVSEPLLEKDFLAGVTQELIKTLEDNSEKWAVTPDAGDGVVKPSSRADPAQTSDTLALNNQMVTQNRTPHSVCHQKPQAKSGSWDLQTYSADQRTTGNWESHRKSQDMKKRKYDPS
Each line names hits and unclear results; the compound was inactive in the other large screens; ! = a repeat was not active. A selection: hits, their analogues and other compounds. The true share with any hit is near 1.4%.

Oc1cc(NCc2ccc(F)cc2)cc2cccnc12	none (no result: GSIS activator)
C=CCn1nnnc1SCC(=O)Nc1cccc(C(F)(F)F)c1	ERAP1 inh 103
COc1ccc(NC(=O)N2CCCCN3[C@H](C2)[C@@H](c2ccc(C#Cc4ccccc4)cc2)[C@@H]3CO)cc1	RAD52 anneal inh 82 (no result: GSIS activator)
CCCCC(C(=O)NCCC(C)C)N(CCCN1CCOCC1)C(=O)c1snc(C(N)=O)c1N (stereo not drawn)	GSIS activator 54 (no result: ERAP1 inh, AF4-AF9 inh, RAD52 anneal inh)
CC[N+]1(C)CCC(O)(c2ccc(OC)cc2)C(C(=O)c2ccc(OC)cc2)C1 (stereo not drawn)	GSIS activator 214 (no result: RAD54 branch, PGC1a acetyl inh)
CCc1nc(N2[C@@H](C#N)[C@@H](c3ccccc3-c3ccc(F)cc3)[C@@H]2CO)sc1C	none (no result: RAD54 branch)
O=C(Nc1cccc(F)c1)N1[C@@H]2CNC[C@H]1C2c1ccc(-c2cccc(F)c2)cc1 (stereo partly drawn)	RAD52 anneal inh 54! (no result: RAD54 branch)
O=C(CSc1nc2ccccc2c(=O)n1-c1ccccc1)NCC1CCCO1 (stereo not drawn)	ERAP1 inh 82
COc1ccc(CC(=O)OCN2C(=O)c3ccccc3C2=O)cc1OC	GSIS activator 62 (no result: PGC1a acetyl inh)
Cc1ccccc1S(=O)(=O)N1CCCCN2[C@H](C1)[C@@H](c1ccc(C#CCN(C)C)cc1)[C@@H]2CO	RAD52 anneal inh 60
CO[C@@H]1CN(C)C(=O)c2cc(NC(=O)c3cccc(Oc4ccccc4)c3)ccc2OC[C@H](C)NC[C@H]1C	none (no result: ERAP1 inh, AF4-AF9 inh, RAD54 branch, RAD52 anneal inh)
Cc1ccc2nc(SCC(=O)N(CC(C)C)c3c(N)n(Cc4ccccc4)c(=O)[nH]c3=O)[nH]c2c1	AF4-AF9 inh 27 (no result: ERAP1 inh)
O=C(C[C@@H]1CC[C@H](NC(=O)Cc2ccccn2)[C@H](CO)O1)NCCCN1CCOCC1	none
COc1ccc(-c2cc(-c3ccco3)[nH]c(=O)c2C#N)cc1OC	GSIS activator 52
CC(=O)N(C)C[C@@H]1Oc2ccccc2CC(=O)N(C)C[C@H]1C	none (no result: ERAP1 inh, AF4-AF9 inh, RAD54 branch, PGC1a acetyl inh, RAD52 anneal inh)
O=C1CN(S(=O)(=O)Cc2ccccc2)C[C@H]2[C@@H](c3ccc(C#Cc4cccnc4)cc3)[C@@H](CO)N12	none (no result: RAD54 branch)
COc1ccc(C[C@H]2CCn3cc(nn3)COC[C@@H](Cc3ccccc3)NC2=O)cc1	none (no result: ERAP1 inh, AF4-AF9 inh, RAD54 branch, PGC1a acetyl inh, RAD52 anneal inh)
COc1cccc(NC(=O)N2C[C@H](O)COC[C@H]3O[C@H](CC(=O)NC4CCCC4)CC[C@@H]32)c1	none
CCn1nc(NC(=O)c2ccco2)c2cc3ccccc3nc21	GSIS activator 44 (no result: ERAP1 inh, AF4-AF9 inh, RAD52 anneal inh)
CN[C@H]1C[C@@H](c2ccccc2)N(C(C)=O)C[C@H]1CO	GSIS activator 42 (no result: ERAP1 inh)
O=[N+]([O-])c1cccc(/C=C/c2nc[nH]c2[N+](=O)[O-])c1	GSIS activator 40
COc1ccc(/C=C2\CCOC2=O)cc1	none (no result: ERAP1 inh, AF4-AF9 inh, GSIS activator, RAD52 anneal inh)
Cc1ncc(CO)c(/C=N/NC(=O)c2ccoc2C)c1O	none
O=C(C[C@@H]1CC[C@H]2[C@@H](COC[C@@H](O)CN2Cc2ccccc2)O1)N[C@H]1CCN(Cc2ccccc2)C1	none
COCC(=O)Nc1ccc2c(c1)C(=O)N(C)[C@@H]1CC[C@H](CC(=O)NCC(F)(F)F)O[C@@H]1CO2	none
O=C(C[C@H]1CC[C@H]2[C@@H](COC[C@H](O)CN2S(=O)(=O)c2ccc(F)cc2)O1)NCC1CCCCC1	AF4-AF9 inh 28.4, RAD52 anneal inh 66.4
O=C(Cc1ccccn1)N[C@H]1CC[C@@H](CC(=O)N2CCCCC2)O[C@H]1CO	none
CCNC(=O)N(C)[C@H]1C[C@@H](c2ccccc2)N(C(C)=O)C[C@H]1CO	none (no result: AF4-AF9 inh, RAD54 branch, PGC1a acetyl inh)
N#Cc1c(-c2ccccc2)cc(-c2ccc3c(c2)OCO3)[nH]c1=O	none (no result: PGC1a acetyl inh, GSIS activator)
C[C@@H]1CN([C@@H](C)CO)C(=O)c2cc(-c3ccccc3F)cnc2O[C@H]1CN(C)C(=O)c1ccccn1	none
COc1ccc(NC(=O)N2CCCCN3[C@H](CO)[C@@H](c4ccc(C#Cc5ccccn5)cc4)[C@@H]3C2)cc1	none
COc1ccc(-c2cnc3c(c2)C(=O)N([C@H](C)CO)C[C@H](C)[C@@H](CN(C)C(=O)C2CC2)O3)cc1	PGC1a acetyl inh 111.1 (no result: ERAP1 inh, AF4-AF9 inh, RAD54 branch, RAD52 anneal inh)
COc1ccc(NC(=O)N2CCCCN3[C@H](CO)[C@@H](c4ccc(C#Cc5ccccn5)cc4)[C@H]3C2)cc1	none (no result: ERAP1 inh, AF4-AF9 inh, RAD54 branch, PGC1a acetyl inh, RAD52 anneal inh)
CN1C(=O)c2cc(NC(=O)C3CC3)ccc2OC[C@H]2O[C@H](CC(=O)NCC3CCCCC3)CC[C@@H]21	none
CNC(=O)C1CC(=O)N(c2ccc(OCC(=O)Nc3ccccc3)cc2)C1 (stereo not drawn)	GSIS activator 55
COc1ccc2c3c([nH]c2c1)[C@@H](CO)N(C(=O)CN(C)C)CC31CCN(Cc2ccccc2Cl)CC1	AF4-AF9 inh 30.1 (no result: RAD54 branch)
C=CCNC(=S)Nc1ccc2cn[nH]c2c1	GSIS activator 40 (no result: ERAP1 inh, RAD54 branch)
C[C@H](CO)N1C[C@H](C)[C@H](CN(C)S(=O)(=O)c2cccs2)OCCCC[C@H](C)Oc2ccc(NS(=O)(=O)c3cn(C)cn3)cc2C1=O	RAD52 anneal inh 109
CCCNC(=O)[C@H]1[C@H](CO)[C@H]2Cn3c(ccc(-c4ccccc4F)c3=O)[C@@H]1N2CCC	none (no result: ERAP1 inh, AF4-AF9 inh, RAD54 branch, PGC1a acetyl inh, RAD52 anneal inh)
CCSS(=O)(=O)c1cccc2cccnc12	ERAP1 inh 96
COc1ccc(C(=O)O/N=C(\N)c2ccc(OC)c(OC)c2)cc1	GSIS activator 45
C[C@H](CO)N1C[C@H](C)[C@H](CN(C)C(=O)CC2CC2)Oc2cc(C3=CCCC3)ccc2S1(=O)=O	none
Cc1ccc2nc(N3CCN(C(=O)CCC(=O)O)CC3)nc(-c3ccccc3)c2c1	none
CCNC(=O)/C(C#N)=C/c1c(N2CCN(c3ccccc3)CC2)nc2c(C)cccn2c1=O	none (no result: PGC1a acetyl inh)
COc1cccc(NC(=O)N2[C@@H]3CNC[C@H]2C3c2ccc(-c3cccnc3)cc2)c1 (stereo partly drawn)	none (no result: RAD54 branch)
COc1ccc2c3c([nH]c2c1)[C@@H](CO)N(C)CC31CN(C(=O)c2cccnc2)C1	none (no result: ERAP1 inh, AF4-AF9 inh, RAD54 branch, PGC1a acetyl inh, RAD52 anneal inh)
O=C(C[C@@H]1CC[C@@H]2[C@H](COC[C@H](O)CN2S(=O)(=O)c2ccccc2)O1)NCC1CCCCC1	none
Cn1c(SCc2nnc3n2CCCCC3)nc2ccccc21	GSIS activator 66 (no result: ERAP1 inh, AF4-AF9 inh, RAD52 anneal inh)
CCOC(=O)/C(C#N)=C1/C(=O)N(Cc2ccccc2)c2ccccc21	PGC1a acetyl inh 73 (no result: RAD54 branch)
CC(C)NC(=O)N[C@@H]1C[C@@H]2O[C@@H](CO)CC[C@@H]2O[C@@H]1CCc1ccc(-c2ccc(F)cc2)cc1	none (no result: RAD54 branch, PGC1a acetyl inh, GSIS activator)
